Measured values published in the supplement of paper PMC9694430.
Structures can show the parent of a compound that is named as a salt.

Columns and labels:
Assay in all cases: thermal shift delta Tm vs DMSO control; higher = stronger stabilization (binding)
Conditions in all cases: 12.5 µM; protein concentration 2 µM
LOC_OS04G57630-cb004 = system: LOC_OS04G57630-cb004
Summary of the method: (§1)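 Thermal shift values come from differential scanning fluorimetry on purified rice kinase domains made in E. coli, with melting temperatures obtained from Boltzmann fits. Samples of 19.5 μl held 2 μM kinase, 100 mM potassium phosphate pH 7.5, 150 mM NaCl, 10% glycerol, 5 × SYPRO Orange and compound in DMSO, and were heated from 25°C to 95°C at 0.05°C/s. Each shift is a triplicate mean relative to the DMSO-only protein sample.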

LOC_OS05G07850-cb002 = system: LOC_OS05G07850-cb002
Summary of the method: as §1

LOC_OS05G16824-cb004 = system: LOC_OS05G16824-cb004
Summary of the method: as §1

LOC_OS05G28520-cb001 = system: LOC_OS05G28520-cb001
Summary of the method: as §1

LOC_OS05G30820-cb001 = system: LOC_OS05G30820-cb001
Summary of the method: as §1

LOC_OS05G43570-cb004 = system: LOC_OS05G43570-cb004
Summary of the method: as §1

LOC_OS06G16330-cb003 = system: LOC_OS06G16330-cb003
Summary of the method: as §1

LOC_OS06G22820-cb001 = system: T1, LOC_OS06G22820-cb001
T1 sequence (whole entry): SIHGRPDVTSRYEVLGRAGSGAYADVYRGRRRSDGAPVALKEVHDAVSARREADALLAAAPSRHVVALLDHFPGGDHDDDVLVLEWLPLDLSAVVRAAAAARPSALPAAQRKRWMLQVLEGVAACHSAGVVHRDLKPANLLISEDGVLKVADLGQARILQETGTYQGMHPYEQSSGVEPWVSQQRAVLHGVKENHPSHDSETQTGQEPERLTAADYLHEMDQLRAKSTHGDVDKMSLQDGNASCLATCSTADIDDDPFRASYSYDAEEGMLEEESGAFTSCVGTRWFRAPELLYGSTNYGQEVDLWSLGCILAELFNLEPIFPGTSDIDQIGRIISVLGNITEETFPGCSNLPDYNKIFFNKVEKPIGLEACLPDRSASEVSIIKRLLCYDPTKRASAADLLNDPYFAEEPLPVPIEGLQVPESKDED
Summary of the method: as §1

LOC_OS07G06570-cb004 = system: LOC_OS07G06570-cb004
Summary of the method: as §1

LOC_OS07G07230-cb001 = system: LOC_OS07G07230-cb001
Summary of the method: as §1
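Also: purified Escherichia coli-expressed rice kinase domain construct.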

Sequence of LOC_OS06G16330-cb003 (as listed by the source): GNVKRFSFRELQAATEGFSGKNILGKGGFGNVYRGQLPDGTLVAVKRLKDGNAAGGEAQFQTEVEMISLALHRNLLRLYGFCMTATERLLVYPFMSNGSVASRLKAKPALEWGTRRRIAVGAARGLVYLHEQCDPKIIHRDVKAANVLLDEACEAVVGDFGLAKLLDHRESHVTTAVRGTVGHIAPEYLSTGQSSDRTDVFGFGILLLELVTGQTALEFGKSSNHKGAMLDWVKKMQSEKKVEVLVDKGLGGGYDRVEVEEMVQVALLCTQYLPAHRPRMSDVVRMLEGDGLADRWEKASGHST

SMILES	thermal shift delta Tm (LOC_OS04G57630-cb004) [°C]	thermal shift delta Tm (LOC_OS05G07850-cb002) [°C]	thermal shift delta Tm (LOC_OS05G16824-cb004) [°C]	thermal shift delta Tm (LOC_OS05G28520-cb001) [°C]	thermal shift delta Tm (LOC_OS05G30820-cb001) [°C]	thermal shift delta Tm (LOC_OS05G43570-cb004) [°C]	thermal shift delta Tm (LOC_OS06G16330-cb003) [°C]	thermal shift delta Tm (LOC_OS06G22820-cb001) [°C]	thermal shift delta Tm (LOC_OS07G06570-cb004) [°C]	thermal shift delta Tm (LOC_OS07G07230-cb001) [°C]
Cc1cc(Nc2ncnc3ccc(NC4=NC(C)(C)CO4)cc23)ccc1Oc1ccn2ncnc2c1 [Irbinitinib (ARRY-380, ONT-380)]	0.3	0.8	-0.96	0.07	0.07	0.33	-0.51	0.49	1.27	0.02
CC(C)c1cnn2c(NCc3ccccc3)cc(NCCCCCCN)nc12	-0.33	-0.23	-2.84	0.27	0.42	0.43	-0.05	0.96	1.35	0.18
FC(F)(F)c1ccc(/C=C/c2nc(COc3ccc(CCCCn4ccnn4)cc3)co2)cc1 [Mubritinib (TAK 165)]	0.31	0.65	-1.49	0.05	0.57	0.39	-0.19	0.32	0.47	-1.09
CN1C(=O)[C@@H](NC(=O)c2n[nH]c(Cc3ccccc3)n2)COc2ccccc21	0.41	0.32	2.34	-0.04	0.15	0.36	0.02	0.48	1.77	0.47
COc1ccc(CC(=O)Nc2nc3c(s2)CCc2ccccc2-3)cc1OC	0.43	1.41	2.09	0.12	0.13	0.04	-0.23	0.35	1.1	0.06
O=C1NCCc2[nH]c(-c3ccncc3)cc21	0.34	4.2	-2.22	0.25	0.53	0.46	1.3	0.55	0.4	0.42
C=C[C@@](C)(/C=C/c1ccc(O)cc1)CCC=C(C)C [Bakuchiol]	0.09	0.26	-1.27	0.19	0.04	0.47	-0.03	0.41	0.83	0.15
Oc1cccc(-c2nc(N3CCOCC3)c3oc4ncccc4c3n2)c1	-0.25	0.47	1.57	0.51	0.49	0.69	0.07	0.82	1.15	0.33
O=C(NC[C@H](O)CO)c1ccncc1Nc1ccc(I)cc1F	0.16	0.04	-2.59	-0.04	0.65	0.08	-0.12	0.62	0.95	0.62
Cc1ncc(CCCN(C)C)cc1Nc1ncc2c(n1)-c1ccc(C(F)(F)F)cc1NC(=S)C2	-0.2	-0.13	3.13	0.71	0.52	0.48	0.15	0.79	1.65	0.32
CC(C)n1nc(-c2cc3cc(O)ccc3[nH]2)c2c(N)ncnc21 [Torkinib (PP242)]	0.41	5.09	-3.24	0.21	0.67	0.33	1.93	0.42	0.62	0.14
COc1cc(N2CCN(C)CC2)ccc1Nc1ncc2c(n1)N(C)c1ccccc1C(=O)N2	0.23	3.08	-1.75	0.12	0.51	0.36	1.14	0.34	0.21	0.21
C[C@H](CN(C)C)Oc1nc(Nc2cc3cccc(Cl)c3cn2)cnc1C#N	-0.04	5.49	3.41	0.32	0.46	0.43	1.98	0.49	0.8	0.34
CC1(C)OCCn2c1nc1c(N3CCOCC3)nc(-c3cnc(N)nc3)nc12	0.29	1.01	-0.61	0.5	0.57	0.76	2.07	0.14	1.2	0.43
CN1CCN(c2ccc(OC(F)(F)F)c(Nc3ncc4c(n3)-c3c(c(C(N)=O)nn3CCO)CC4)c2)CC1	2.32	0.85	-0.84	0.63	0.48	0.54	0.46	0.49	1.36	0.02
O=C(O)c1ccc2c(c1)nc(Nc1cccc(Cl)c1)c1ccncc12 [Silmitasertib (CX-4945)]	0.56	8.41	3.01	0.57	0.68	0.46	3.05	0.65	1.59	0.82
COc1cc2nccc(Oc3ccc(NC(=O)Nc4cc(C)on4)c(Cl)c3)c2cc1OC [Tivozanib (AV-951)]	3.28	9.77	2.86	2.41	0.62	0.21	10.8	0.55	0.52	-0.04
Cc1[nH]c(/C=C2\C(=O)Nc3ccc(S(=O)(=O)Cc4c(Cl)cccc4Cl)cc32)c(C)c1C(=O)N1CCC[C@@H]1CN1CCCC1	2.32	10.3	0	0.75	0.48	0.55	6.03	0.86	0.77	0.98
CNC(=O)c1cc(Oc2ccc(NC(=O)Nc3ccc(Cl)c(C(F)(F)F)c3)cc2)ccn1 [Sorafenib Tosylate]	1.2	9.63	1.35	1.33	0.5	1.5	1.91	2.15	1.66	0.6
